Reference: the supplement of paper PMC11732987, “Enantioselective OTUD7B fragment discovery through chemoproteomics screening and high-throughput optimisation” (Communications Chemistry, 2025)

What was measured:
Assay in all cases: log2 ratio of Biotin-Ahx-Ub-VS probe labelling (compound/DMSO); higher = less target engagement, active = hit call of the paper (q ≤ 0.05, log2 ratio ≤ -1)
Details in all cases: treatment time: 3 h
[1] = compound: CCC1N(CCc2sccc12)C(=O)CCl
Outline: (§1)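 For activity-based profiling, 495 µg portions of HEK293T lysate in Tris/CHAPS/IGEPAL buffer with protease inhibitors were treated in triplicate with compound at 50 or 200 µM or with DMSO for 3 h. A 1 h incubation with Biotin-Ahx-Ub-VS (0.5 µM final) followed, then NeutrAvidin enrichment, LysC and trypsin digestion and diaPASEF LC-MS/MS. The compound/DMSO base-two log ratios were averaged from median-normalised label-free quantities using an unpaired t-test. Proteins needed at least 2 unique peptides to be included.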

[2] = compound: CN1c2ccccc2C(CS1(=O)=O)NC(=O)CCl
Outline: as §1

[3] = compound: Cl.ClCC(=O)N1CCc2ncncc2C1
Outline: as §1

[4] = compound: Cl.Cn1ncc2C(CCCc12)NC(=O)CCl
Outline: as §1

[5] = compound: ClCC(=O)NC1CCOc2ccccc12
Outline: as §1

[6] = compound: ClCC(=O)NC1CCCc2ccccc12
Outline: (§2)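 In triplicate, 495 µg portions of HEK293T lysate in Tris/CHAPS/IGEPAL buffer with protease inhibitors received compound across a concentration series or vehicle for 3 h, followed by 1 h with 0.5 µM final Biotin-Ahx-Ub-VS. After NeutrAvidin enrichment and LysC/trypsin digestion, the labelled deubiquitinases were measured by diaPASEF LC-MS/MS and quantified label-free in Spectronaut with global-median normalisation. Each value is an average compound-to-vehicle ratio from an unpaired t-test, expressed as log2 and restricted to proteins having two or more unique peptides.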

[7] = compound: ClCC(=O)N[C@@H]1CCCc2ccccc12
Outline: as §2

[8] = compound: ClCC(=O)N[C@H]1CCCc2ccccc12
Outline: as §2

[9] = compound: CCC1N(CCc2cc(OC)c(Cl)cc12)C(=O)CCl
Outline: as §1

[10] = compound: CCCC1N(CCc2cc(OC)c(OC)cc12)C(=O)CCl
Outline: as §1

[11] = compound: CN(Cc1cccc(Br)c1)C(=O)CCl
Outline: as §1

[12] = compound: CN(Cc1cccc(OCc2ccccc2C)c1)C(=O)CCl
Outline: as §1

[13] = compound: CN(Cc1ccccc1)C(=O)CCl
Outline: as §1

[14] = compound: COc1ccc(CN(C)C(=O)CCl)cc1
Outline: as §1

[15] = compound: COc1cccc(CN(CCCc2ccccc2)C(=O)CCl)c1
Outline: as §1

[16] = compound: ClCC(=O)N1CCc2cc(Cl)c(Cl)cc2C1
Outline: as §1

[17] = compound: ClCC(=O)N1CCc2nc(ncc2C1)-c1ccccc1
Outline: as §1

[18] = compound: ClCC(=O)N1CCc2nocc2C1
Outline: as §1

[19] = compound: ClCC(=O)N1CCc2scc(Br)c2C1
Outline: as §1

[20] = compound: ClCC(=O)NC(C1CCCC1)c1cccs1
Outline: as §1

Measured: log2 ratio of Biotin-Ahx-Ub-VS probe labelling

USP36 (UniProt Q9P275)
Chain of UniProt Q9P275 (Q9P275 whole entry): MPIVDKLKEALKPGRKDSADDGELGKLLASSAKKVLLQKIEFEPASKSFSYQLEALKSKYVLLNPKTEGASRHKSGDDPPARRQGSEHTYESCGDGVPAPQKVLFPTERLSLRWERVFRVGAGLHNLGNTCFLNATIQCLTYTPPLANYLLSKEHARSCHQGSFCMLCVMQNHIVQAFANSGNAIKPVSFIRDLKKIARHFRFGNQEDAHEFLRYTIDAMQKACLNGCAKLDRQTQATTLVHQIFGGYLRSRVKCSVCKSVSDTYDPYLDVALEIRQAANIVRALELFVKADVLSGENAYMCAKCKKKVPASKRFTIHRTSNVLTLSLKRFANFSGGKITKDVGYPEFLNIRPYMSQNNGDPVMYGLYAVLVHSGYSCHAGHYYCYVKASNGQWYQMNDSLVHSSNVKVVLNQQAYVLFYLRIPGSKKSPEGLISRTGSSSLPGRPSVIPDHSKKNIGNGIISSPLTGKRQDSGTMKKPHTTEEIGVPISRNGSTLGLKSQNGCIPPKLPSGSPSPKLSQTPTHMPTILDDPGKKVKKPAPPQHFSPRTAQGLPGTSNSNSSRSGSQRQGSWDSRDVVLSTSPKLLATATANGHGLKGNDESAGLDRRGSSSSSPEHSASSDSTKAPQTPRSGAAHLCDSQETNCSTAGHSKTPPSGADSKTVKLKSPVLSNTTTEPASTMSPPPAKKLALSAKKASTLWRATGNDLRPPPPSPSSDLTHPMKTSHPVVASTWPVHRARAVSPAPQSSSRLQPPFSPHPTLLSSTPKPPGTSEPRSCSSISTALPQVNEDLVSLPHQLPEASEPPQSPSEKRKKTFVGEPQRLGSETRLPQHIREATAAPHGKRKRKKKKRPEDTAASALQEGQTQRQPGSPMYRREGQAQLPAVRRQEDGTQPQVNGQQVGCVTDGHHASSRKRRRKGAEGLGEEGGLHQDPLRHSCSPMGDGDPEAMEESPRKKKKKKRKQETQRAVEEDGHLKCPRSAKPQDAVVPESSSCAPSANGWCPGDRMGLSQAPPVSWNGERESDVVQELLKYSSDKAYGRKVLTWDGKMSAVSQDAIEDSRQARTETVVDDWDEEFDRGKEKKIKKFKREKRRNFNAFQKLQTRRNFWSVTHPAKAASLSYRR
inactive: [1]; compound concentration: 50uM 0.0835 | [1]; compound concentration: 200uM 0.229 | [2]; compound concentration: 50uM -0.127 | [2]; compound concentration: 200uM -0.0119 | [3]; compound concentration: 50uM -0.031 | [3]; compound concentration: 200uM -0.0419 | [4]; compound concentration: 50uM -0.145 | [4]; compound concentration: 200uM 0.158 | [5]; compound concentration: 50uM -0.121 | [5]; compound concentration: 200uM 0.283 | [6]; compound concentration: 0.78uM 0.0108 | [6]; compound concentration: 1.56uM -0.0128 | [6]; compound concentration: 3.13uM -0.0405 | [6]; compound concentration: 6.25uM -0.0421 | [6]; compound concentration: 12.5uM -0.0282 | [6]; compound concentration: 25uM -0.0131 | [6]; compound concentration: 50uM -0.0217 | [6]; compound concentration: 100uM -0.0954 | [6]; compound concentration: 200uM -0.112 | [7]; compound concentration: 0.78uM 0.107 | [7]; compound concentration: 1.56uM -0.0192 | [7]; compound concentration: 3.13uM 0.083 | [7]; compound concentration: 6.25uM 0.157 | [7]; compound concentration: 12.5uM 0.0169 | [7]; compound concentration: 25uM 0.092 | [7]; compound concentration: 50uM -0.0214 | [7]; compound concentration: 100uM 0.019 | [7]; compound concentration: 200uM -0.0674 | [8]; compound concentration: 0.78uM -0.0951 | [8]; compound concentration: 1.56uM 0.0305 | [8]; compound concentration: 3.13uM 0.102 | [8]; compound concentration: 6.25uM -0.0246 | [8]; compound concentration: 12.5uM -0.0557 | [8]; compound concentration: 25uM -0.0153 | [8]; compound concentration: 50uM -0.0239 | [8]; compound concentration: 100uM -0.0145 | [8]; compound concentration: 200uM 0.0455 | [9]; compound concentration: 50uM -0.334 | [9]; compound concentration: 200uM -0.141 | [10]; compound concentration: 50uM -0.272 | [10]; compound concentration: 200uM -0.0152 | [11]; compound concentration: 50uM -0.113 | [11]; compound concentration: 200uM -0.219 | [12]; compound concentration: 50uM -0.207 | [12]; compound concentration: 200uM -0.146 | [13]; compound concentration: 50uM -0.167 | [13]; compound concentration: 200uM -0.139 | [14]; compound concentration: 50uM -0.166 | [14]; compound concentration: 200uM -0.1 | [15]; compound concentration: 50uM -0.116 | [15]; compound concentration: 200uM -0.158 | [16]; compound concentration: 50uM -0.152 | [16]; compound concentration: 200uM 0.149 | [17]; compound concentration: 50uM -0.0391 | [17]; compound concentration: 200uM -0.252 | [18]; compound concentration: 50uM -0.06 | [18]; compound concentration: 200uM -0.0333 | [19]; compound concentration: 50uM 0.0162 | [19]; compound concentration: 200uM 0.122 | [20]; compound concentration: 50uM -0.296 | [20]; compound concentration: 200uM -0.0298

UniProt Q70EL2
Chain of UniProt Q70EL2 (Q70EL2 whole entry): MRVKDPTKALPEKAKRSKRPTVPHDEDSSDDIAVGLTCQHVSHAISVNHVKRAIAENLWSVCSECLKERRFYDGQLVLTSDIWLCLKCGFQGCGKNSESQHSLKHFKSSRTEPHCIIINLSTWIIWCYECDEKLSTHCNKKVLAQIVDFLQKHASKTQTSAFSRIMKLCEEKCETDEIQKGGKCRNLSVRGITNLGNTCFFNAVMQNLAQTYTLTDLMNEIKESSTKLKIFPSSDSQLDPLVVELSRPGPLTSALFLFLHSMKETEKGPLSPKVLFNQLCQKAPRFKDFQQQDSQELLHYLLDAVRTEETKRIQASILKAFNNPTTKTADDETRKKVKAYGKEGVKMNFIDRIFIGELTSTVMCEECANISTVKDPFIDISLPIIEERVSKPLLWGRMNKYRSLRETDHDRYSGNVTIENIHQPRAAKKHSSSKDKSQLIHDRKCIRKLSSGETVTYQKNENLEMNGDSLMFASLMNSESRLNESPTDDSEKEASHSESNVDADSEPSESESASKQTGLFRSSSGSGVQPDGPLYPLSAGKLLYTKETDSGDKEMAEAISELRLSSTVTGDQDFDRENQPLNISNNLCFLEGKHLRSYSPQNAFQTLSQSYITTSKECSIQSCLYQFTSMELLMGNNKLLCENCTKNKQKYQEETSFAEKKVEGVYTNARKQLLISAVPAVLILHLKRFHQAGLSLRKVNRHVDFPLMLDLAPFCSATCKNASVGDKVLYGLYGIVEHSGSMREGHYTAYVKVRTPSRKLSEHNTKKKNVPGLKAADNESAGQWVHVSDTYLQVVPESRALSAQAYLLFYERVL
active: [16]; compound concentration: 200uM -1.27 | [17]; compound concentration: 200uM -1.03
inactive: [1]; compound concentration: 50uM -0.13 | [1]; compound concentration: 200uM -0.934 | [2]; compound concentration: 50uM -0.103 | [2]; compound concentration: 200uM -0.476 | [3]; compound concentration: 50uM 0.274 | [3]; compound concentration: 200uM -0.808 | [4]; compound concentration: 50uM 0.181 | [4]; compound concentration: 200uM -0.179 | [5]; compound concentration: 50uM 0.189 | [5]; compound concentration: 200uM -0.754 | [9]; compound concentration: 50uM -0.48 | [9]; compound concentration: 200uM -0.823 | [10]; compound concentration: 50uM -0.354 | [10]; compound concentration: 200uM -0.47 | [11]; compound concentration: 50uM -0.228 | [11]; compound concentration: 200uM -0.814 | [12]; compound concentration: 50uM -0.959 | [12]; compound concentration: 200uM -0.772 | [13]; compound concentration: 50uM -0.191 | [13]; compound concentration: 200uM -0.88 | [14]; compound concentration: 50uM -0.338 | [14]; compound concentration: 200uM -0.647 | [15]; compound concentration: 50uM -0.512 | [15]; compound concentration: 200uM -0.481 | [16]; compound concentration: 50uM -0.569 | [17]; compound concentration: 50uM -0.558 | [18]; compound concentration: 50uM -0.0582 | [18]; compound concentration: 200uM -0.311 | [19]; compound concentration: 50uM -0.413 | [19]; compound concentration: 200uM -0.868 | [20]; compound concentration: 50uM 0.37 | [20]; compound concentration: 200uM -0.115
